From paper PMC7862700, “An all-to-all approach to the identification of sequence-specific readers for epigenetic DNA modifications on cytosine”

Columns and labels:
Experiment in all cases: DAPPL (digital affinity profiling via proximity ligation, sequencing); 10 mM Tris-HCl pH 7.5, 50 mM NaCl, 1 mM DTT, 4% glycerol, room temperature, 30 min; GST-TFs on glutathione beads, 16-mer random dsDNA library, 0.1% formaldehyde crosslink after washing; high values mean tight binding
Settings in all cases: protein: recombinant; tags: N-terminal GST; dsDNA, one strand shown
FLI1 = target: T1, FLI1 (Homo sapiens, UniProt Q01543 1-452)
T1 sequence: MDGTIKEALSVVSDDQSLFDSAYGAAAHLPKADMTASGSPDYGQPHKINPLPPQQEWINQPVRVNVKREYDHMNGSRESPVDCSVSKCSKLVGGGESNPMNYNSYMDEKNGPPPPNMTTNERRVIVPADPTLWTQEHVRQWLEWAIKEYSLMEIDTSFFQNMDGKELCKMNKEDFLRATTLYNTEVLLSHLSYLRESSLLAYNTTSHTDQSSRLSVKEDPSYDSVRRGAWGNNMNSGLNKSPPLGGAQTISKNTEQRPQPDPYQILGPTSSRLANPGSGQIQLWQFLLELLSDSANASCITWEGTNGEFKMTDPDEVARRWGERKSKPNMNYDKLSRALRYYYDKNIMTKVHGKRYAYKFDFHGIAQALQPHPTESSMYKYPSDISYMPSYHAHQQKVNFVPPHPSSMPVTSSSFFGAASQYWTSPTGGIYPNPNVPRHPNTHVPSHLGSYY
Outline: (§1)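 Sequencing on an Illumina NextSeq500 followed washing, crosslinking with 0.1% formaldehyde, proximity ligation (BsaI/T4 ligase, 1 h, 37 °C) and PCR amplification of pools that had been incubated for 30 min at room temperature with 200 nmole of a random double-stranded 16-mer DNA library in Tris/NaCl/DTT/glycerol buffer. Each pool held DNA-barcoded human transcription factors, expressed in yeast as GST fusions and captured on glutathione beads, plus a tag-only sample. Binding signal is a hexamer's read frequency for a factor divided by its frequency in the tag-only sample.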

ELK1 = target: T2, ELK1 (Homo sapiens, UniProt P19419 1-428)
T2 sequence: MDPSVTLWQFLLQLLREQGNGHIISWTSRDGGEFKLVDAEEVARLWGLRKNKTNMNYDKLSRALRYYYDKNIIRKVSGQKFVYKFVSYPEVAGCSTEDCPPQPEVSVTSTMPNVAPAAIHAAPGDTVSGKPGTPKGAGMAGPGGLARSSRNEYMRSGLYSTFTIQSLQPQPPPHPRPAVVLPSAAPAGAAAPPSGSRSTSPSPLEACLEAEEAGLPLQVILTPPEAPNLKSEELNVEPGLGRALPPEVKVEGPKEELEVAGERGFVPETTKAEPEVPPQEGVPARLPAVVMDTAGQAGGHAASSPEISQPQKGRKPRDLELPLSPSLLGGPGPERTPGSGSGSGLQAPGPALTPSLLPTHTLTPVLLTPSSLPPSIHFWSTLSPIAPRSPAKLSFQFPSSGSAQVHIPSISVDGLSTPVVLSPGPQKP
Outline: as §1

GABPA = target: T3, GABPA (Homo sapiens, UniProt Q06546 1-454)
T3 sequence: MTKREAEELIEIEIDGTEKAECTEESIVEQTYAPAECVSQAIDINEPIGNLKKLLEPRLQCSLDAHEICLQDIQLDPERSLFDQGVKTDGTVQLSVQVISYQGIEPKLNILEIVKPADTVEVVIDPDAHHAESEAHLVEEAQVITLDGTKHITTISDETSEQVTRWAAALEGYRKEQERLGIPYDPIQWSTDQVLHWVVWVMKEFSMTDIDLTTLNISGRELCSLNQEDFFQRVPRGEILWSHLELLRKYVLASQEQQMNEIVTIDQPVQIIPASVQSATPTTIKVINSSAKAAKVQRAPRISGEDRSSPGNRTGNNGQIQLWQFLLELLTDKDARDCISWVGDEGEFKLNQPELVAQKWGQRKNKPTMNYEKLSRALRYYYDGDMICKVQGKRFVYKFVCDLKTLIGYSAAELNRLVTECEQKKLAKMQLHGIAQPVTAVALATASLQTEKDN
Outline: as §1

ERG = target: T4, ERG (Homo sapiens, UniProt P11308 1-479)
T4 sequence: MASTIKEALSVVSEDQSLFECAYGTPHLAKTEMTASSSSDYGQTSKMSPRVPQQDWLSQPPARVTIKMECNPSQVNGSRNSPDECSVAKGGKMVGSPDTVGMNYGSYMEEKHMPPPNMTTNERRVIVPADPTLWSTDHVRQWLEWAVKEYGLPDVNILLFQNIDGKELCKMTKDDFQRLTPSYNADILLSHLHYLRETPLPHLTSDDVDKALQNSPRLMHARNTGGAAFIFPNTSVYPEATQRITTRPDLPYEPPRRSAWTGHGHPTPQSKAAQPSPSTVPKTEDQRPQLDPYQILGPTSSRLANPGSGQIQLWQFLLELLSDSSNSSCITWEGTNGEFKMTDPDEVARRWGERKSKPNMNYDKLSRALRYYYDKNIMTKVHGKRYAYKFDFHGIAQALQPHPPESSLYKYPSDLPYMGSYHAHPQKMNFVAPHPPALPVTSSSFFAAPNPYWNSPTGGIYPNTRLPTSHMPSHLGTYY
Outline: as §1

ELF1 = ELF1 (Homo sapiens, UniProt P32519 1-619)
Outline: as §1

EHF = target: T5, EHF (Homo sapiens, UniProt Q9NZC4 1-300)
T5 sequence: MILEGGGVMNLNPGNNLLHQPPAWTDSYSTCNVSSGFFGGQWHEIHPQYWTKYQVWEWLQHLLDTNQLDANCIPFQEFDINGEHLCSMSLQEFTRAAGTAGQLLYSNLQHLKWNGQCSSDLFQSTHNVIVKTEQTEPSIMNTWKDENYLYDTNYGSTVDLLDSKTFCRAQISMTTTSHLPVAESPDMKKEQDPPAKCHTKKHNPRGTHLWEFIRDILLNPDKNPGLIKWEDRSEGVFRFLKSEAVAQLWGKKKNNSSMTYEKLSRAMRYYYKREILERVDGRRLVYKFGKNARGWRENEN
Outline: as §1

SPI1 = SPI1 (Homo sapiens, UniProt P17947 1-270)
Outline: as §1

SPIB = SPIB (Homo sapiens, UniProt Q01892 1-262)
Outline: as §1

ELK3 = target: T6, ELK3 (Homo sapiens, UniProt P41970 1-407)
T6 sequence: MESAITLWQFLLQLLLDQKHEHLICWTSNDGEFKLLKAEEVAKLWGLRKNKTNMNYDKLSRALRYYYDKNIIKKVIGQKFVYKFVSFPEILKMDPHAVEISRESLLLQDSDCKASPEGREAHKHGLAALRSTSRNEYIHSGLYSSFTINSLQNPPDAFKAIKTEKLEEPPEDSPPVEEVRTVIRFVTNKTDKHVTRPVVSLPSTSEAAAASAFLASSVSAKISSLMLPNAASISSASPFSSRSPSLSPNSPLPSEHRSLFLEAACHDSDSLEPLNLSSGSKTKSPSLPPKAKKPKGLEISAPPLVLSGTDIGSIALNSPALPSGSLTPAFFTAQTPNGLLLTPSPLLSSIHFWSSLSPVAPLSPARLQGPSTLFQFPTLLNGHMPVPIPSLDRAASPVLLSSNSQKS
Outline: as §1

Chain of ELF1 (P32519 whole entry): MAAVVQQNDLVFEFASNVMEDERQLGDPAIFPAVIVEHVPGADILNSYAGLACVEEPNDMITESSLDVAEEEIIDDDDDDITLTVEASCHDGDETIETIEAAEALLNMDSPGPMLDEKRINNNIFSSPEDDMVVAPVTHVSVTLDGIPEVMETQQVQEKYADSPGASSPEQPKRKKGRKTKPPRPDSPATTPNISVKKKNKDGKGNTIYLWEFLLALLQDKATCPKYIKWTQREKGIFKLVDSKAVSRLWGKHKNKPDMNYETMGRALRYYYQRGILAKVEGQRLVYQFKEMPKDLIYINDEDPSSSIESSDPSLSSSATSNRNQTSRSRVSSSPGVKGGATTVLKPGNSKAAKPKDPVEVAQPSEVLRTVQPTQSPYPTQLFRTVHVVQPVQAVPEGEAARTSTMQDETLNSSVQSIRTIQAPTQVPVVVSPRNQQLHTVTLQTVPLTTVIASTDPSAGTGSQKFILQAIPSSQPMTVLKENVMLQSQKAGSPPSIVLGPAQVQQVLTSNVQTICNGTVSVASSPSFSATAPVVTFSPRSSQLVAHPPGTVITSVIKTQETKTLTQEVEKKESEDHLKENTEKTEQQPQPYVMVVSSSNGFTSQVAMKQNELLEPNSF
Chain of SPIB (Q01892 whole entry): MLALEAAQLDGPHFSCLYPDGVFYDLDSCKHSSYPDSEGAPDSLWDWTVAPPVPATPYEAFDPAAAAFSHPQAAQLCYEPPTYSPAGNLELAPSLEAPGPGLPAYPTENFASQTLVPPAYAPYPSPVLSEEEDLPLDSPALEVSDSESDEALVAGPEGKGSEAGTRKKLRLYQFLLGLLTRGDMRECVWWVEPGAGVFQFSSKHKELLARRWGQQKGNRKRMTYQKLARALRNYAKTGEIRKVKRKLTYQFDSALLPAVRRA

Sequence: CTGATG
- binding signal (FLI1): 1.75 fold enrichment (6-mer frequency, TF over GST control)
- binding signal (ELK1): 1.65 fold enrichment (6-mer frequency, TF over GST control)
- binding signal (GABPA): 1.7 fold enrichment (6-mer frequency, TF over GST control)
- binding signal (ERG): 1.43 fold enrichment (6-mer frequency, TF over GST control)
- binding signal (ELF1): 1.6 fold enrichment (6-mer frequency, TF over GST control)
- binding signal (EHF): 1.59 fold enrichment (6-mer frequency, TF over GST control)
- binding signal (SPI1): 1.63 fold enrichment (6-mer frequency, TF over GST control)
- binding signal (SPIB): 1.7 fold enrichment (6-mer frequency, TF over GST control)
- binding signal (ELK3): 1.5 fold enrichment (6-mer frequency, TF over GST control)

Sequence: AAATGG
- binding signal (FLI1): 1.52 fold enrichment (6-mer frequency, TF over GST control)
- binding signal (ELK1): 1.42 fold enrichment (6-mer frequency, TF over GST control)
- binding signal (GABPA): 1.49 fold enrichment (6-mer frequency, TF over GST control)
- binding signal (ERG): 1.56 fold enrichment (6-mer frequency, TF over GST control)
- binding signal (ELF1): 1.49 fold enrichment (6-mer frequency, TF over GST control)
- binding signal (EHF): 1.55 fold enrichment (6-mer frequency, TF over GST control)
- binding signal (SPI1): 1.59 fold enrichment (6-mer frequency, TF over GST control)
- binding signal (SPIB): 1.43 fold enrichment (6-mer frequency, TF over GST control)
- binding signal (ELK3): 1.47 fold enrichment (6-mer frequency, TF over GST control)

Sequence: AGAAGC
- binding signal (FLI1): 1.11 fold enrichment (6-mer frequency, TF over GST control)
- binding signal (ELK1): 1.15 fold enrichment (6-mer frequency, TF over GST control)
- binding signal (GABPA): 1.12 fold enrichment (6-mer frequency, TF over GST control)
- binding signal (ERG): 1.16 fold enrichment (6-mer frequency, TF over GST control)
- binding signal (ELF1): 1.08 fold enrichment (6-mer frequency, TF over GST control)
- binding signal (EHF): 1.21 fold enrichment (6-mer frequency, TF over GST control)
- binding signal (SPI1): 1.22 fold enrichment (6-mer frequency, TF over GST control)
- binding signal (SPIB): 1.15 fold enrichment (6-mer frequency, TF over GST control)
- binding signal (ELK3): 1.1 fold enrichment (6-mer frequency, TF over GST control)

Sequence: CATGGT
- binding signal (FLI1): 1.25 fold enrichment (6-mer frequency, TF over GST control)
- binding signal (ELK1): 1.29 fold enrichment (6-mer frequency, TF over GST control)
- binding signal (GABPA): 1.29 fold enrichment (6-mer frequency, TF over GST control)
- binding signal (ERG): 1.38 fold enrichment (6-mer frequency, TF over GST control)
- binding signal (ELF1): 1.21 fold enrichment (6-mer frequency, TF over GST control)
- binding signal (EHF): 1.22 fold enrichment (6-mer frequency, TF over GST control)
- binding signal (SPI1): 1.27 fold enrichment (6-mer frequency, TF over GST control)
- binding signal (SPIB): 1.26 fold enrichment (6-mer frequency, TF over GST control)
- binding signal (ELK3): 1.3 fold enrichment (6-mer frequency, TF over GST control)

Sequence: AATCGC
- binding signal (FLI1): 1.12 fold enrichment (6-mer frequency, TF over GST control)
- binding signal (ELK1): 1.09 fold enrichment (6-mer frequency, TF over GST control)
- binding signal (GABPA): 1.14 fold enrichment (6-mer frequency, TF over GST control)
- binding signal (ERG): 1.07 fold enrichment (6-mer frequency, TF over GST control)
- binding signal (ELF1): 1.13 fold enrichment (6-mer frequency, TF over GST control)
- binding signal (EHF): 1.16 fold enrichment (6-mer frequency, TF over GST control)
- binding signal (SPI1): 1.05 fold enrichment (6-mer frequency, TF over GST control)
- binding signal (SPIB): 1.08 fold enrichment (6-mer frequency, TF over GST control)
- binding signal (ELK3): 1.16 fold enrichment (6-mer frequency, TF over GST control)

Sequence: CTCCGT
- binding signal (FLI1): 1.32 fold enrichment (6-mer frequency, TF over GST control)
- binding signal (ELK1): 1.28 fold enrichment (6-mer frequency, TF over GST control)
- binding signal (GABPA): 1.22 fold enrichment (6-mer frequency, TF over GST control)
- binding signal (ERG): 1.16 fold enrichment (6-mer frequency, TF over GST control)
- binding signal (ELF1): 1.21 fold enrichment (6-mer frequency, TF over GST control)
- binding signal (EHF): 1.15 fold enrichment (6-mer frequency, TF over GST control)
- binding signal (SPI1): 1.19 fold enrichment (6-mer frequency, TF over GST control)
- binding signal (SPIB): 1.13 fold enrichment (6-mer frequency, TF over GST control)
- binding signal (ELK3): 1.38 fold enrichment (6-mer frequency, TF over GST control)

Sequence: CTAACG
- binding signal (FLI1): 1.22 fold enrichment (6-mer frequency, TF over GST control)
- binding signal (ELK1): 1.23 fold enrichment (6-mer frequency, TF over GST control)
- binding signal (GABPA): 1.09 fold enrichment (6-mer frequency, TF over GST control)
- binding signal (ERG): 1.21 fold enrichment (6-mer frequency, TF over GST control)
- binding signal (ELF1): 1.13 fold enrichment (6-mer frequency, TF over GST control)
- binding signal (EHF): 1.13 fold enrichment (6-mer frequency, TF over GST control)
- binding signal (SPI1): 1.26 fold enrichment (6-mer frequency, TF over GST control)
- binding signal (SPIB): 1.11 fold enrichment (6-mer frequency, TF over GST control)
- binding signal (ELK3): 1.19 fold enrichment (6-mer frequency, TF over GST control)
